Most compounds without a hit are left out; they make up all but 5.3% or so of the library.
Sfp PPTase inh = Sfp phosphopantetheinyl transferase inhibition | Q9F4F7 | Biochemical Sfp PPTase activity, qHTS | Potency, µM, actives largely listed as inhibitors | 310,000 tested, 3.5% active;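 note: the enzyme is Sfp with the accession as filed and its product quenches rhodamine fluorescence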
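Fluorescence-quenching assay with 15 nM Sfp, 5 uM rhodamine-CoA and 12.5 uM BHQ-2-labelled ybbR peptide in pH 7.6 Hepes/MgCl2 buffer. Enzyme was pre-incubated with compound for 15 min at room temperature. Rate was taken from the 30-min fluorescence change (525/598 nm).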
JMJD2E inh = inhibitors of human JMJD2E histone demethylase | B2RXH2 | JMJD2E catalytic domain, FDH-coupled NADH fluorescence (FDH is formaldehyde dehydrogenase) | Potency, µM (top dose mostly 57.1 µM), most hits filed as inhibitors | 230,000 tested, 1.6% active | AID 2147; active = well fitted inhibition curve with a large enough effect, not every such curve was filed as active; inconclusive = small, poorly fitted or top-dose-only effect, or another doubt; inactive = no such curve, though single readings can be large or run the other way; note: nearly all actives have a fitted effect of over 50% in size
Target sequence (B2RXH2 1-337 limits assumed): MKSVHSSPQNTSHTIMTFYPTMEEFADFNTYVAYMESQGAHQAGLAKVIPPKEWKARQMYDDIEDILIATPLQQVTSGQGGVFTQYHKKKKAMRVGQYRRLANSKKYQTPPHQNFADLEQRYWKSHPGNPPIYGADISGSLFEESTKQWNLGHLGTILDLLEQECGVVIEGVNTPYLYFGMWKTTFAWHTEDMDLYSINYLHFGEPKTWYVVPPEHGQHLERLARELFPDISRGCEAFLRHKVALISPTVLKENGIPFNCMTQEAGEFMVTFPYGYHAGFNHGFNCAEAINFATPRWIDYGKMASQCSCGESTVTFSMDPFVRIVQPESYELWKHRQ
Tau FP inhib = blocks human tau fibril formation measured by polarization. K18 P301L tau heparin fibrillization, Alexa594 FP, 6 h. 280,000 tested, 0.39% active. Potency, µM (top dose mostly 57.7 µM), most hits filed as inhibitors. AID 1468; note: nearly all actives have a fitted effect of over 55% in size
Target sequence (P10636 561-689 P618L limits assumed): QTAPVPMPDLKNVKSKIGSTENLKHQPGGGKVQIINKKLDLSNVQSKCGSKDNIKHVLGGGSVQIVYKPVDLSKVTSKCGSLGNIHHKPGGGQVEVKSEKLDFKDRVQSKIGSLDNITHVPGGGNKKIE
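Compound effects on tau fibrillization are measured by Alexa 594 fluorescence polarization (ex 555, em 632 nm). K18 P301L tau is used at 15 uM with 0.24 uM labeled tracer, and 20 uM heparin induces aggregation over 6 hr at 37 C.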
Tau ThT inhib = tau fibrillization inhibition (ThT binding); AID 1460; 270,000 tested, 2.1% active; Potency, µM (doses to about 57.4 µM), actives largely listed as inhibitors; P10636; recombinant tau K18 P301L, heparin-induced fibrillization, ThT fluorescence; note: nearly all actives have a fitted effect of over 55% in size
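Fibril formation assay: tau K18 P301L at 15 uM with trace Alexa 594 label, heparin inducer 20 uM, pH 7 sodium acetate buffer, 37 C for 6 hr; endpoint ThT signal.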
Tau fluor cs = counter-screen for tau fibril formation inhibitors | tau K18 P301L (four-repeat tau fragment) Alexa594 fluorescence, heparin fibrillization | Potency, µM (highest dose often 57.7 µM) | 280,000 tested, 0.93% active | AID 1463; note: nearly all actives have a fitted effect of over 55% in size
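Human K18 P301L tau (15 uM unlabeled plus 0.24 uM Alexa 594-labeled, final) in 100 mM sodium acetate pH 7 was mixed with compound and 20 uM heparin and incubated 6 hr at 37 C.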
Coupling enz = inhibits coupling enzyme system, counter-screen for aldolase hits. coupling enzyme system counterscreen, AmpLite Red fluorescence. activity change, negative = inhibition, % at 58.2 µM, hits read low. 290,000 tested, 0.67% active. AID 2472; in the data active = activity change below about -30%
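First, compound is pin-transferred into glyceraldehyde-3-phosphate coupling-enzyme reagent at 57.5 uM final and held 10 min at RT. Next, substrate, coupling system and AmpLite Red are added. After 20 min RT, fluorescence (525/598 nm) is read.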
Each line names hits and unclear results; the compound was inactive in the other large screens; [ ] = remark or other dose. Unless noted, calls come from the whole dose curve; as a rule, active = well fitted curve in the direction sought with a large enough effect; inconclusive = small, poorly fitted or top-dose-only effect, or another doubt; inactive = no such curve, though single readings can be large; an effect the other way counts as inactive or inconclusive.

Cc1occc1C(=O)NCc1ccc(C(=O)O)o1	Sfp PPTase inh 50µM
CCOC(=O)C1=C(C)NC2(O)c3ccccc3C(=O)C12O (stereo not given)	Sfp PPTase inh 79µM
CCC(=O)OCCNc1cc(SCCC(=O)OC)c2nonc2c1[N+](=O)[O-]	Tau FP inhib inconclusive, Tau ThT inhib 7.9µM, Tau fluor cs inconclusive
COc1ccc2cc(C)c3nnc(SCC(=O)Nc4nc(-c5ccccc5)cs4)n3c2c1	Sfp PPTase inh 79µM
CCOc1ccc2c(c1)c(=O)c(C(=O)c1ccccc1)cn2Cc1ccccc1F	none (no result: Sfp PPTase inh, JMJD2E inh, Coupling enz)
O=C(Nc1ccc(F)cc1F)c1cc2c(=O)n3ccccc3nc2s1	none (no result: Sfp PPTase inh, JMJD2E inh, Coupling enz)
Cc1ccc(-c2ccc(=O)n(CCC(=O)NCCc3ccccc3)n2)cc1	none (no result: Sfp PPTase inh, JMJD2E inh, Coupling enz)
COc1ccc(O)c(/C=N/N2CCCCC2)c1	none (no result: JMJD2E inh, Tau FP inhib, Tau ThT inhib, Tau fluor cs)
CCCN1C(=O)/C(=C/c2ccc(C)o2)SC1=Nc1ccc(OC)cc1	Sfp PPTase inh 35.5µM, JMJD2E inh inconclusive, Tau ThT inhib inconclusive
COc1ccc(Nc2nc(N3CCOCC3)nc(N3CCOCC3)n2)c(OC)c1	none (no result: JMJD2E inh, Tau FP inhib, Tau ThT inhib, Tau fluor cs)
Cc1ccc(OCC(=O)Nc2cccc(C(=O)OCc3cc(=O)n4cc(C)sc4n3)c2)cc1	Tau ThT inhib inconclusive (no result: Sfp PPTase inh, JMJD2E inh, Coupling enz)
COc1ccccc1OC(=O)CCc1nc2ccccc2s1	Sfp PPTase inh 14µM, Tau ThT inhib inconclusive
Cc1c(Cc2ccccc2)c(=O)n2c([nH]c3ccccc32)c1C#N	Sfp PPTase inh 79µM, JMJD2E inh inconclusive, Tau fluor cs inconclusive
Cc1ccccc1NS(=O)(=O)c1ccc2[nH]cc(C(=O)NCCc3ccccc3)c(=O)c2c1	Tau FP inhib 11.2µM, Tau fluor cs inconclusive (no result: Sfp PPTase inh, JMJD2E inh, Coupling enz)
COCCOC(=O)C1=C(C)NC2(O)c3ccccc3C(=O)C12O (stereo not given)	Sfp PPTase inh 89µM, Tau FP inhib inconclusive, Tau ThT inhib 11µM
Cc1ccc(C)c(C(=O)COc2ccc(C)nc2[N+](=O)[O-])c1	Tau FP inhib inconclusive, Tau ThT inhib 16µM, Tau fluor cs inconclusive
NC(=O)CCn1c2ccccc2c2ccccc21	JMJD2E inh inconclusive
CNNC(=S)Nc1cccc(C(F)(F)F)c1	none
COCc1[nH]c(=S)c(C#N)cc1C(=O)OC	Sfp PPTase inh 8.9µM, JMJD2E inh 25µM, Tau ThT inhib inconclusive
CCOc1ccc(-n2c(=O)c3c(C)c(C)sc3n(CC(=O)NCCc3ccccc3)c2=O)cc1	none (no result: Sfp PPTase inh, JMJD2E inh, Coupling enz)
CC1CCN(C(=O)c2ccc3c(c2)N(Cc2ccccc2)C(=O)c2ccccc2S3(=O)=O)CC1	none (no result: Sfp PPTase inh, JMJD2E inh, Coupling enz)
COC(=O)/C=C/c1ccsc1NC(C)=O	Sfp PPTase inh 50µM
Oc1c(CN2CCOCC2)cc(COCc2ccccc2)c2cccnc12	JMJD2E inh 25µM, Tau ThT inhib inconclusive
CC(C)c1ccc(S(=O)(=O)c2nnn3c2nc(N2CCOCC2)c2sccc23)cc1	none (no result: Sfp PPTase inh, JMJD2E inh, Coupling enz)
CC(=O)Nc1ccc2ccccc2c1	none
COc1cc(/C=N/N2CCCCC2)cc(OC)c1O	Sfp PPTase inh 44.7µM (no result: JMJD2E inh, Tau FP inhib, Tau ThT inhib, Tau fluor cs)
O=C(CSc1nnc(NC(=O)c2ccccc2F)s1)NCC1CCCO1 (stereo not given)	Sfp PPTase inh 50µM (no result: JMJD2E inh, Tau FP inhib, Tau ThT inhib, Tau fluor cs, Coupling enz)
C=CCOc1c(Br)cc(CNc2ccc(NC(=O)C(C)C)c(OC)c2)cc1OC	Tau ThT inhib inconclusive, Coupling enz -45
Cc1ccc(C(=O)OCC(=O)c2c[nH]c3ccccc23)cc1	none
CC(C)OC(=O)C1CC(C)(O)C(=O)C(C(=O)OC(C)C)C1c1ccc([N+](=O)[O-])cc1 (stereo not given)	none
O=c1c(CCc2ccccc2)nc2cnc(N3CCNCC3)nc2n1Cc1ccc(F)cc1	Sfp PPTase inh 50µM (no result: JMJD2E inh, Tau FP inhib, Tau ThT inhib, Tau fluor cs)
CCCCC/C=C\C/C=C\CCCCCCCC(=O)NCCc1ccc(O)c(O)c1	none

Compound activity deposited in PubChem BioAssay by National Center for Advancing Translational Sciences (NCATS).
